The source of these data is paper PMC11062922 (Nature Chemical Biology, 2023).

Holding throughout (design): species or system human, MV4-11 + K-562 + COLO205 + SK-N-BE2 + OVCAR-8
Assay [1] concerns CAMK4. Conditions: read-out: apparent Kd; compound concentrations:100 nM and 1000 nM (sheet 'Samples'); n = 1.
Assay [2] relates to CDK4. Conditions: read-out: apparent Kd; compound concentrations:100 nM and 1000 nM (sheet 'Samples'); n = 1.
The subject of assay [3] is CDKL5. Conditions: read-out: apparent Kd; compound concentrations:100 nM and 1000 nM (sheet 'Samples'); n = 1.
The test system of assay [4] is CLK1. Conditions: read-out: apparent Kd; compound concentrations:100 nM and 1000 nM (sheet 'Samples'); n = 1.
Assay [5] deals with GSK3A. The settings on record: read-out: apparent Kd; compound concentrations:100 nM and 1000 nM (sheet 'Samples'); n = 1.
For assay [6], the system named is GSK3B. The settings on record: read-out: apparent Kd; compound concentrations:100 nM and 1000 nM (sheet 'Samples'); n = 1.
In assay [7] the test system is ICK. The settings on record: read-out: apparent Kd; compound concentrations:100 nM and 1000 nM (sheet 'Samples'); n = 1.
Assay [8] concerns MERTK. The settings on record: read-out: apparent Kd; compound concentrations:100 nM and 1000 nM (sheet 'Samples'); n = 1.
Assay [9] has as its system PRKCA. The settings on record: read-out: apparent Kd; compound concentrations:100 nM and 1000 nM (sheet 'Samples'); n = 1.
For assay [10], the system named is PRKCB. Conditions: read-out: apparent Kd; compound concentrations: 100 nM and 1000 nM (sheet 'Samples'), CATDS: 6.3755563095046694E-2; n = 1.
Assay [11] has as its system PRKCD. The settings on record: read-out: apparent Kd; compound concentrations:100 nM and 1000 nM (sheet 'Samples'); n = 1.
In assay [12] the test system is PRKCQ. Conditions: read-out: apparent Kd; compound concentrations:100 nM and 1000 nM (sheet 'Samples'); n = 1.
For assay [13], the system named is RPS6KA6. The settings on record: read-out: apparent Kd; compound concentrations:100 nM and 1000 nM (sheet 'Samples'); n = 1.
For assay [14], the system named is RPS6KB1. The settings on record: read-out: apparent Kd; compound concentrations:100 nM and 1000 nM (sheet 'Samples'); n = 1.
Assay [15] concerns CDC42BPG. The settings on record: read-out: apparent Kd, compound concentrations: 100 nM and 1000 nM (sheet 'Samples'), n = 1.
The test system of assay [16] is CDC42. The settings on record: read-out: apparent Kd, compound concentrations: 100 nM and 1000 nM (sheet 'Samples'), n = 1.
In assay [17] the test system is CDK6. The settings on record: read-out: apparent Kd; compound concentrations: 100 nM and 1000 nM (sheet 'Samples'), CATDS: 0.35899533679328099; n = 1.
Assay [18] deals with MAP2K1. Conditions: read-out: apparent Kd; compound concentrations: 100 nM and 1000 nM (sheet 'Samples'), CATDS: 0.31550250727948498; n = 1.
Assay [19] deals with MAPK11. The settings on record: read-out: apparent Kd; compound concentrations: 100 nM and 1000 nM (sheet 'Samples'), CATDS: 0.36528894613698598; n = 1.
The test system of assay [20] is MAPKAPK2. Conditions: read-out: apparent Kd, compound concentrations: 100 nM and 1000 nM (sheet 'Samples'), n = 1.
The subject of assay [21] is TNK2. Conditions: read-out: apparent Kd; compound concentrations: 100 nM and 1000 nM (sheet 'Samples'), CATDS: 0.23701561839687901; n = 1.
Assay [22] concerns GAK. The settings on record: read-out: apparent Kd; compound concentrations: 100 nM and 1000 nM (sheet 'Samples'), CATDS: 0.13668141663723599; n = 1.
Assay [23] has as its system MAPK10. The settings on record: read-out: apparent Kd; compound concentrations: 100 nM and 1000 nM (sheet 'Samples'), CATDS: 0.12548752602980501; n = 1.
Assay [24] concerns MAPK14. Conditions: read-out: apparent Kd; compound concentrations: 100 nM and 1000 nM (sheet 'Samples'), CATDS: 0.192952593667473; n = 1.
In assay [25] the test system is MAPK9. Conditions: read-out: apparent Kd; compound concentrations: 100 nM and 1000 nM (sheet 'Samples'), CATDS: 0.107953199944472; n = 1.
Assay [26] relates to NQO1. Conditions: read-out: apparent Kd; compound concentrations: 100 nM and 1000 nM (sheet 'Samples'), CATDS: 8.60735929712554E-2; n = 1.
Assay [27] relates to TNIK. Conditions: read-out: apparent Kd; compound concentrations: 100 nM and 1000 nM (sheet 'Samples'), CATDS: 0.13491621958450101; n = 1.

Where two headings read alike, the source gives them in different places.

On to `Cl.Cn1cc(C2=C(c3cn(CCCN)c4ccccc34)C(=O)NC2=O)c2ccccc21` [RO0317549-002], for which the potency estimated from few doses was 1.43 µM in assay [1]; 1.65 µM in assay [2]; 2.06 µM in [3]; 1.85 µM in assay [4]; 0.136 µM in [5]; 0.115 µM in [6]. For the same compound, the potency estimated from few doses in assay [7] was 0.109 µM; in assay [8], 1.37 µM; in assay [9], 0.117 µM; in assay [10], 0.606 µM; in assay [11], 0.0933 µM; in [12], 0.566 µM. For the same compound, the potency estimated from few doses in assay [13] was 0.0441 µM; in assay [14] it was 1.18 µM.
Regarding `COc1ccc(-c2nn3ncccc3c2-c2ccnc(Nc3cccc(C(F)(F)F)c3)n2)cc1` [GW827105X], in assay [15] (CATDS: 1), the potency estimated from few doses is 1.92 µM.
Take `CCn1c(-c2ccccn2)nc2cnccc21` [SB-736398]: the potency estimated from few doses was 1.93 µM in assay [16] (CATDS: 0.328417840290395), 1.63 µM in assay [17] and 2.1 µM in [18].
For `Nc1c(C(=O)c2cccc(CCS(N)(=O)=O)c2)cnn1-c1ccc(F)cc1` [RO1162009-000], the potency estimated from few doses was 1.25 µM in assay [15] (CATDS: 0.22426146716058901), 0.5 µM in assay [19], 1.34 µM in assay [20] (CATDS: 0.21813918573992899) and 1.1 µM in assay [21].
As to `COC(=O)c1cccc(NC(=O)NCCNc2ccnc(Nc3ccc(F)cc3)n2)c1` [GSK1379883A], the potency estimated from few doses in assay [16] (CATDS: 1) is 1.56 µM.
In the case of `N#Cc1ccc2c(-c3ccnc(NC4CC4)n3)c(-c3ccc(F)cc3)nn2c1` [GW561436X], the potency estimated from few doses was 1.18 µM in assay [15] (CATDS: 0.104980182660456); 0.65 µM in assay [22]; 0.775 µM in [23]; 0.356 µM in assay [24]; 1.1 µM in assay [25]; 0.417 µM in [20] (CATDS: 0.17502946768032501). For the same compound, the potency estimated from few doses is 2.22 µM in assay [26] and 0.667 µM in assay [27].
